Bioassay records from PubChem BioAssay.
The list is not random: actives were taken first. Their share in the collection is about 12%.
JMJD2A Tudor = inhibitors of human JMJD2A Tudor domain. AlphaScreen JMJD2A-Tudor / H3K4me3 peptide binding. AID 504339. O75164. 390,000 tested, 4.4% active. Potency, µM (highest dose often 114 µM), for the others: at the top dose activity change, negative = inhibition, actives largely listed as inhibitors; further: on the % scale 0 is the no-effect control and ±100 the full control effect; nearly all actives have a fitted effect of over 50% in size
HP1b chromo inh = HP1-beta chromodomain-methylated histone interaction inhibition | AlphaScreen HP1-beta / biotin-H3K9me3 peptide binding | 390,000 tested, 0.56% active | Potency, µM (series often up to 114 µM), inactives show at the top dose activity change, negative = inhibition, hits mostly inhibitors; further: nearly all actives have a fitted effect of over 70% in size
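HP1-beta protein (50 nM final) preincubated 30 min at room temperature with biotinylated H3(1-18)K9me3 peptide (50 nM) in PBS pH 7.4, 0.01% Tween-20, then compound added for 30 min. AlphaScreen streptavidin donor/nickel chelate acceptor beads (10 ug/mL final), 30 min dark, luminescence read.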
Sfp inh = inhibitors of Bacillus subtilis Sfp phosphopantetheinyl transferase; Q9F4F7; Biochemical Sfp PPTase activity, qHTS; Potency, µM, without a hit: largest response in the series, negative = inhibition, most hits filed as inhibitors; 310,000 tested, 3.5% active; AID 1490;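 further: the enzyme is Sfp with the accession as filed and its product quenches rhodamine fluorescence; 0% = enzyme reaction without inhibitor and -100% = no enzyme wells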
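Buffer: 50 mM Hepes-Na pH 7.6, 10 mM MgCl2, 0.01% Nonidet P-40, 0.01% BSA. Enzyme 15 nM, pre-exposed to compound 15 min; substrates then added and fluorescence change tracked over 30 min.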
G9a block = inhibitors of human histone lysine methyltransferase G9a | Q96KQ7 | G9a H3K9 monomethylation, AlphaScreen, 2 h | Potency, µM (titrated, usually from 102 µM), for inactives: at the top dose activity, negative = inhibition, hits mostly inhibitors | 350,000 tested, 8.8% active | AID 504332; further: on the % scale 0 is the no-effect control and ±100 the full control effect; nearly all actives have a fitted effect of over 75% in size
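Compounds were preincubated with 20 nM G9a for 15 min, after which biotinylated H3K9 peptide (500 nM) and SAM (20 uM) started a 2 h room-temperature reaction. Monomethylated product was quantified by antibody-based AlphaScreen chemiluminescence.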
BAZ2B inh = inhibitors of human BAZ2B bromodomain; Q9UIF8; Potency, µM (titrated, usually from 114 µM), without a hit: top-dose activity change, negative = inhibition, most hits filed as inhibitors; 360,000 tested, 4.4% active; AlphaScreen BAZ2B-H3K14Ac peptide displacement; further: on the % scale 0 is the no-effect control and ±100 the full control effect; nearly all actives have a fitted effect of over 60% in size
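AlphaScreen luminescence quantifies BAZ2B engagement of H3K14Ac peptide; the protein and biotinylated peptide are both at 50 nM final, buffer PBS pH 7.4 with 0.01% Tween-20, all steps at room temperature.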
Active calls of the source: *; ? = inconclusive; · = no result shown; [ ] = remark or other dose. The call rests on the fitted dose curve; in most records, active means well fitted curve in the direction sought with a large enough effect; inconclusive means small, poorly fitted or top-dose-only effect, or another doubt; inactive means no such curve, though single readings can be large; an effect the other way counts as inactive or inconclusive. Potency means the concentration at half of the fitted maximal effect.

SMILES | JMJD2A Tudor | HP1b chromo inh | Sfp inh | G9a block | BAZ2B inh
COCc1cc(C)nc2sc3c(c12)NC(c1ccccc1C(=O)O)N(c1ccc(OC)cc1)C3=O (stereo not given) | -28% | 28% | · | 6%[59 µM] | -1%
COc1ccc(C2=NN(C(=O)CCC(=O)O)C(c3ccccc3OC)C2)cc1 (stereo not given) | -6% | 15% | 11% | -6% | -12%
Cc1cccc(C)c1OCc1cc(C(=O)N2CCNC(=O)C2)no1 | -15% | 13% | 3% | 1%[0.0925 µM] | -3%
O=S(=O)(c1ccc(Br)cc1F)N1CCCCC1CCO (stereo not given) | -27% | 34% | · | · | ·
Cn1cccc1C(=O)NNC(=O)COc1ccccc1F | -21% | 12% | 4% | 15% | -2%
CN(C)CCCN1C(=O)c2cc3ccccc3cc2C1=O | 0% | 10% | 22% | 23% | -11%
Cc1nn(Cc2ccc(C(=O)NN)cc2)c(C)c1Cl | -14% | 32% | 14% | 2% | -5%
Cc1c(C(=O)N(Cc2ccc(N(C)C)cc2)CC2CCCO2)oc2ccc(Cl)cc12 (stereo not given) | 13µM* | ? | · | 11µM* | 10µM*
COc1ccccc1C(=O)NCCCCNC(=O)c1ccccc1OC | 3% | 24% | · | · | ·
CCc1cccc(NC(=O)Cn2c3[n+](c4ccc(C(F)(F)F)cc42)CCCCC3)c1 | -16% | -10% | -41% | 5.6µM* | -6%
CCOc1ccc2ncc(S(=O)(=O)c3ccccc3)c(N3CCN(c4ccccc4)CC3)c2c1 | ? | -15% | · | · | ·
CCN(c1ccc(NC(=O)COC(=O)c2ccc(C)c(S(=O)(=O)N3CCOCC3)c2)cc1)C(C)C | 22µM* | ? | -8% | 4.5µM* | ?
O=C(CSc1nccn1-c1ccc(F)cc1)Nc1nc2ccccc2s1 | -10% | 3%[57 µM] | · | -5%[59 µM] | -7%
Cc1ccc(C)c(NC(=O)CN(C)S(=O)(=O)c2ccc3c(c2)CCC(=O)N3)c1 | -17% | 33% | · | 12%[59 µM] | -15%
CCN(c1ccccc1)S(=O)(=O)c1cccc(C(=O)NCC(c2cccs2)N2CCOCC2)c1 (stereo not given) | -12% | 5% | · | -27% | -6%
CCN(CC)CCN1C(=O)C(=O)/C(=C(/O)c2ccc3c(c2)CC(C)O3)C1c1ccc(OC)cc1 (stereo not given) | ? | 9% | 22% | 50µM* | -23%
COc1cccc2c(=O)c(C(=O)O)c[nH]c12 | 79µM* | 34% | -10% | 22µM* | ?
COC(=O)[C@@]1(Cc2ccc(F)cc2)[C@H]2c3cc(C(=O)N(C)C)n(Cc4ccc(OC)c(OC)c4)c3C[C@H]2CN1C(=O)c1ccccc1 | ? | -14% | -15% | 50µM* | ?
CCCCc1ccc(NS(=O)(=O)c2cccc(C(=O)N3CCNC(=O)C3)c2)cc1 | -10% | 29% | · | -28% | 8%
O=c1[nH]c(-[n+]2ccc3ccccc3c2)c(/C=N/N=C(\[O-])c2ccccc2)s1 | -9% | 35% | -4% | ? | -18%
Fc1ccc(C2NC(=S)NC3=C2N2CCC3CC2)cc1 (stereo not given) | -13% | 23% | 11% | -40%[59 µM] | -17%
CC(=O)c1sc2nc(-c3ccco3)ccc2c1N | 79µM* | ? | 22µM* | · | 50µM*
Cc1ccc(C(=O)n2nc(C)c(S(=O)(=O)N3CCOCC3)c2C)cc1C | -15% | 34%[57 µM] | · | 8%[59 µM] | -15%
O=C(CCS(=O)(=O)c1cccc2nsnc12)NC1CCCCCC1 | -11% | 14% | -20% | 40µM* | -1%[57.1 µM]
Cc1cc(C)cc(NC(=S)Nc2cccc3ccccc23)c1 | -31% | -12% | 4% | 59% | 8%
SMILES | JMJD2A Tudor | HP1b chromo inh | Sfp inh | G9a block | BAZ2B inh
CCCOc1ccc(C(=O)Nc2ccccc2[N+](=O)[O-])cc1 | 56µM* | ? | · | · | ·
Cc1cccc(NCc2nnc(-c3ccccc3)o2)c1C | 79µM* | -13% | 12% | 5% | -7%
C/C(CC(=O)NC12CC3CC(CC(C3)C1)C2)=N\NC(=O)c1cnccn1 | -15% | 27% | 50µM* | -2%[59 µM] | -10%
CC(C)CNC(=O)C1Nc2ccc(C(F)(F)F)cc2C2C=CCC12 (stereo not given) | -22% | 14% | · | · | ·
COC(C(=O)N/N=C(\C)CC(=O)Nc1ccc(N(C)C)cc1)c1ccccc1 (stereo not given) | -26% | 11% | -12% | 16µM* | -21%
O=C(Nc1nc(=O)c2ccccc2s1)c1ccccc1 | -34% | 18% | 50µM* | ? | -7%
COc1ccc(OCC2CC3C(CCC(C)C3c3ccc(Br)cc3)C(=O)O2)cc1 (stereo not given) | · | · | 12% | · | ·
CC/C(=N\NC(=S)Nc1ccc(OC)cc1)c1ccc(OC(F)F)cc1 | ? | ? | 1% | 40µM* | ?
COc1ccc2nc(C)cc(NCCN3CCOCC3)c2c1 | -12% | -10% | 10% | 45µM* | 5%
COc1ccc(NC(=O)CSc2nnc(-c3ccco3)c(-c3ccco3)n2)cc1OC | ? | ? | 35µM* | 7.1µM* | -9%
CCOc1ccc(N2C(=O)CC(SCCN)C2=O)cc1 (stereo not given) | -29% | 23% | ? | 18µM* | -32%
COc1cccc(CNC(=O)COC(=O)c2nn(C)c(=O)c3ccccc23)c1 | -6% | 20%[57 µM] | · | · | ·
CC(=O)Nc1ccc(-c2nnc(SCc3ccc(C)cc3)n2C)cc1 | -11% | 30% | -7% | 5µM* | 4%
CCN(C(=O)COC(=O)CCCOc1ccccc1)c1c(N)n(Cc2ccccc2)c(=O)[nH]c1=O | -7% | 22% | · | -13%[12.7 µM] | -2%
CCc1n[nH]c(=S)n1/N=C/c1ccccc1OCc1ccc(Cl)cc1 | -10% | 40% | ? | · | -21%
Cc1nn(-c2ccccc2)c(OC(=O)c2ccc(Br)cc2)c1S(=O)(=O)c1ccccc1 | -36% | 36% | · | ? | ?
CON(C)C(=O)C[C@@H]1C[C@H](OC(=O)c2ccc([N+](=O)[O-])cc2)CN1C(=O)OC(C)(C)C | -11% | 28% | · | · | ·
Cc1ccc(C2(C)NC(=O)N(CC(=O)Nc3nc(-c4ccccn4)cs3)C2=O)cc1 (stereo not given) | 40µM* | 32µM* | · | -2%[0.501 µM] | 79µM*
O=C(COC(=O)/C=C/c1cccc(Cl)c1)Nc1ccc(N2CCOCC2)cc1 | -12% | 22% | · | · | ·
COC(=O)C1CSc2[nH]c(=O)sc2C1c1ccc(OC)c(OC)c1 (stereo not given) | -9% | -5% | -23% | 71µM* | -29%
Cc1cc(NC(=O)c2ccc(F)cc2)n(-c2ccccn2)n1 | -10% | 64% | -22% | 24% | 41%
